# Screens (PubChem BioAssay)
# DRD3 antagonist: blocks the human D3 dopamine receptor | D3R cells, DiscoveRx beta-arrestin luminescence, antagonist mode; stronger effect = lower value | P35462 | AID 652054 | 360,000 compounds, 2.5% hits | max response, negative = inhibition, %; in the data active = max response below about -50%; inconclusive = no clear call, values can overlap the other calls; note: % is set by controls: 0 for no effect and ±100 for the full control effect
#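 Cells expressing the human receptor were seeded at 1500 cells/well, incubated overnight at 37 degrees C in 5% CO2, then exposed to library compounds with dopamine controls for 90 minutes at 37 degrees C before luminescent detection.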
# ClpP mod: qHTS Assay for Activators of ClpP | ATP-dependent Clp protease proteolytic subunit (Bacillus subtilis (strain 168)), P80244 | 340,000 compounds, 1.9% hits | purified B. subtilis ClpP, FRET peptide cleavage, 20 min | Potency, µM (titrated, usually from 57.5 µM), without a hit: at the highest dose activity change, negative = active | AID 651965, 2013; active = well fitted falling curve with a large enough effect; inconclusive = small, poorly fitted or top-dose-only effect; inactive = no such curve, though single readings can be large or run the other way; note: potency is the fitted concentration of half-maximal effect; the source files actives as falling curves though it sought activators and does not explain the sign; nearly all actives have a fitted effect of over 65% in size
# Target sequence (P80244 whole entry, looked up): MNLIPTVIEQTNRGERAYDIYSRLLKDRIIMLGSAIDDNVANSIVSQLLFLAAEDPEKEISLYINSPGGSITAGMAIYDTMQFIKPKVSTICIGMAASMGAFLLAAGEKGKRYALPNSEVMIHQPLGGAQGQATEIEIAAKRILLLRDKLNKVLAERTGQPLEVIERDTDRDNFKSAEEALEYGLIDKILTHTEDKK
#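 FRET quenching reversal measured ClpP activation: 10 microg/mL B. subtilis ClpP at pH 8 with the FRET-FV decapeptide, read at 430 nm after 320 nm excitation. The 20-min minus 0-min signal was scaled between DMSO/no-enzyme wells and ADEP (5.8 microM final).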
# GLP1R ag: agonists of human GLP-1 receptor. HEK293 GLP-1R CRE-luciferase, luminescence, 4-6 h; cells express a hypersensitive GLP-1R form. Potency, µM (titrated, usually from 45.6 µM), inactives show top-dose activation, actives largely listed as activators. AID 624172. 380,000 compounds, 0.007% hits. P43220; note: potency is the fitted concentration of half-maximal effect; % of control where 0% means no effect
# Target sequence (P43220 whole entry, looked up): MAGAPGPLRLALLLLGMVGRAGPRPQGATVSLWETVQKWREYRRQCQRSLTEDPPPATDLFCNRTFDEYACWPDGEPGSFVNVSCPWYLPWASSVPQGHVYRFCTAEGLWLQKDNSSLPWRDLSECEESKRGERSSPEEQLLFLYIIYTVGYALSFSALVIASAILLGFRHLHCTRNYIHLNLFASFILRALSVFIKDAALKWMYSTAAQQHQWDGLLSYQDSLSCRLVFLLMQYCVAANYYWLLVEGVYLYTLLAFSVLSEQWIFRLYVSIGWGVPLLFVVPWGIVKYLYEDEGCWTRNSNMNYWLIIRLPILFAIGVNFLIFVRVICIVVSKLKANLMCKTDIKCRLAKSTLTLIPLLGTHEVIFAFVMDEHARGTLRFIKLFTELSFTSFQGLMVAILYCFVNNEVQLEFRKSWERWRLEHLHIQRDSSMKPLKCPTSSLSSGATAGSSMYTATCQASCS
# GLP-1R inv ag: GLP-1 receptor (human) inverse agonism; P43220; HEK293 GLP-1R CRE-luciferase, luminescence, 24 h; GLP-1R form is constitutively active; Potency, µM (doses to about 38.3 µM), for the others: top-dose activity change, negative = inhibition, hits mostly inhibitors; 410,000 compounds, 1.6% hits; note: potency is the fitted concentration of half-maximal effect; % is set by controls: 0 for no effect and ±100 for the full control effect; nearly all actives have a fitted effect of over 55% in size
#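 Inverse agonism was detected as reduced cAMP-driven luciferase luminescence after 24 h compound treatment. The cells were HEK293 clones expressing constitutively active human GLP-1R with the reporter. Reporter-only and GPR119 cell lines served as counterscreen controls.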
# GLP1R cytotox: cytotoxicity counter-screen for GLP-1 receptor inverse agonists | Potency, µM (titrated, usually from 38.3 µM), for the others: top-dose activity change, negative = inhibition, actives largely listed as inhibitors | AID 624418 | 410,000 compounds, 0.13% hits | HEK293 cAMP-luciferase reporter cells, luminescence, 24 h;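 note: loss of luciferase light is scored as toxicity; potency is the fitted concentration of half-maximal effect; % is set by controls: 0 for no effect and ±100 for the full control effect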
#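 Luminescence readout: signal drop marks cytotoxicity. Plated cells grew 12 h at 37 °C, 5% CO2, received 23 nL compound for 24 h, then got luciferase reagent, read after 12 min at RT.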
# DRD3 agonist: activates the human D3 dopamine receptor | P35462 | D3R DiscoveRx beta-arrestin cells, luminescence, 90 min | max activation, % | 410,000 compounds, 0.58% hits | AID 652048; in the data active = max activation above about 30%; note: 0% is about no effect
#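 Agonist-mode cell screen: cells plated at 1500/well and incubated overnight at 37 °C, then exposed to library compounds for 90 min at 37 °C. Detection reagent was added for 30–60 min at room temperature, and luminescence was read.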
# Starred values were filed as active, the others as inactive; ? = inconclusive; . = not tested or not shown; [ ] = remark or other dose. Compounds with a hit are over-represented: about 5.7% of the library has one in this group of screens. Unless noted, calls come from the whole dose curve; as a rule, active = well fitted curve in the direction sought with a large enough effect; inconclusive = small, poorly fitted or top-dose-only effect, or another doubt; inactive = no such curve, though single readings can be large; an effect the other way counts as inactive or inconclusive.
SMILES,DRD3 antagonist,ClpP mod,GLP1R ag,GLP-1R inv ag,GLP1R cytotox,DRD3 agonist
Cc1nn(-c2ccccc2)c2c1cc1c(=O)[nH]c(=O)nc-1n2-c1cccc(C(F)(F)F)c1,.,3.3%,-1.3%,-2.4%,8.8%,1.7
O=[N+]([O-])c1cccc(C=NNc2ccc3ccccc3n2)c1O,-54.4*,0.8%,-7.8%,?,?,-13.1
COc1ccc(NC(=O)c2nc[nH]c2C(=O)NCc2ccccc2)cc1,-2.9,0.2%,-2.8%,?,0.3%,56.8*
CC(=O)Oc1ccc2cc(-c3nc4c(s3)CCc3ccccc3-4)c(=O)oc2c1,.,1.0%,.,.,.,.
CCc1ccc(NC(=O)CSc2nccn2-c2ccc(OC)cc2)cc1,.,1.5%,.,10µM*,-14.0%,-18.8
CCCCSCCCNC(=O)C1CCC(CNS(=O)(=O)c2c(C)cc(C)cc2C)CC1 (stereo not given),.,1.3%,.,-9.4%,1.9%,2.2
CCCCc1cc(=O)oc2c(C)c(OCC(=O)N3CCC(C(=O)O)(c4ccccc4)CC3)ccc12,7.0,4.5%,-5.2%,9.1%,-19.5%,-6.6
O=C1Nc2ccccc2/C1=C/C(=O)c1cccs1,-16.2,31.6µM*,-59.4%,?,?,-6.1
O=C1O[C@H]2[C@@H](OC(O)[C@@H]2O)[C@H]1O (stereo not given in full),.,.,-4.0%,.,.,.
COC(=O)c1c(NC(=O)c2ccccc2)sc(Cc2ccccc2)c1C,4.2,-2.4%,-7.1%,3.2%,-5.6%,-0.1
Cc1ccc(-n2nc3ccc(NC(=O)c4ccc5c(c4)OCO5)cc3n2)cc1,19.4,14.1µM*,-14.4%,?,-18.8%,4.9
O=[N+]([O-])c1cc(/C=N/Nc2nc3ccccc3[nH]2)c(O)cc1O,-65.4*,3.2%,-3.8%,?,?,-11.3
Cc1cccc(NC(=O)NC(C)CCc2ccccc2)c1 (stereo not given),16.3,.,12.0%,10µM*,-13.4%,19.9
CCOC(=O)c1nn(C)c(C)c1Cl,-71.3*,-0.5%,4.8%,5.3%,-1.9%,-29.7
O=C(NCC(c1ccco1)N1CCCCC1)c1cc2c(s1)CCCC2 (stereo not given),-75.3*,0.6%,-1.6%,?,-2.7%,-23.7
CN(c1cccc(NC(=O)CN2C(=O)c3ccccc3S2(=O)=O)c1)S(C)(=O)=O,-28.7,28.2µM*,-28.5%,?,3.1%,-7.2
Cn1cc(-c2nc3ccccc3[nH]2)c2ccccc21,23.0,28.2µM*,5.6%,?,-19.5%,2.0
O=C(CSc1nc2c(cnn2-c2ccc(F)cc2)c(=O)[nH]1)Nc1ccc(Br)cc1,.,-5.4%,.,10.3%,-9.0%,-1.0
COc1cc(-c2nc(S(=O)(=O)c3ccc(Br)cc3)c(N3CCOCC3)o2)cc(OC)c1OC,.,-11.9%,.,3.7%,6.9%,6.7
O=c1c2ccccc2nc(SCCN2CCCCC2)n1CCc1ccccc1,-56.1*,.,4.3%,?,-7.5%,-10.1
CCn1c(C(=O)NCCCN2CCc3ccccc3C2)cc2sccc21,-73.3*,5.6%,9.6%,?,-13.7%,-54.0
O=S(=O)(c1ccccc1)c1nc(-c2ccccc2Cl)oc1N1CCCCCC1,.,-29.7%,.,?,1.5%,-7.1
CC(=NCCc1c(C)[nH]c2ccc(OC(F)(F)F)cc12)C1=C(O)CC(c2ccccc2)CC1=O (stereo not given),?,.,0.3%,?,-0.4%,0.5
Nc1ccccc1C(=O)NCCCN1CCN(c2cccc(Cl)c2)CC1,-73.5*,.,12.8%,?,-2.4%,-10.0
CC(C)CN1CCC(=O)N([C@H](CSc2ccc(Br)cc2)Cc2ccccc2)CC1,-66.9*,-2.3%,2.4%,-0.1%,1.5%,-59.3
SMILES,DRD3 antagonist,ClpP mod,GLP1R ag,GLP-1R inv ag,GLP1R cytotox,DRD3 agonist
COc1ccc(OC)c(NC(=S)NCCSc2ccc(C)cc2)c1,12.0,-22.7%,-0.2%,?,-22.7%,-1.1
Cc1cccc(OCCNc2cc(N3CCN(C)CC3)ccc2[N+](=O)[O-])c1,-64.8*,0.9%,1.9%,-16.2%,5.2%,-49.8
Cc1ccc(/C=C2\CCOC2=O)cc1,4.9,.,8.5%,4.4%,-9.7%,2.9
CC1(C(=O)Nc2ccc3c(c2)OCCO3)CN(S(C)(=O)=O)CC(=O)N1CCCN1CCOCC1 (stereo not given),-14.4,-1.1%,.,14.2%,-16.3%,2.5
COc1ccc(CCC(C)NCC2CCCCC2)cc1 (stereo not given),-69.6*,-3.5%,14.6%,?,16.8%,-11.4
O=C(Nc1ccc(Cl)cc1)C(NS(=O)(=O)c1cccs1)c1ccccc1 (stereo not given),.,-0.2%,.,?,-11.6%,-5.0
COc1ccc(CCNC(=O)Cn2c(=O)c3cccn3c3ccc(F)cc32)c(OC)c1,.,-19.1%,.,5.6%,20.6%,1.8
CCN(CC)C(=O)c1sc(NC(=O)c2nc3ncccn3n2)c(C(=O)OC)c1C,.,?,.,-11.6%,0.0%,-6.4
OCCC1CN(Cc2cc3c(cc2Cl)OCO3)CCN1C1CCCC1 (stereo not given),-53.5*,-1.2%,-4.1%,-21.4%,-4.6%,-13.8
Cc1ccc(-c2cc(C(=O)Nc3ccc(S(=O)(=O)Nc4ncccn4)cc3)c3ccccc3n2)cc1,?,-6.6%,-0.4%,16.8%,-1.5%,1.3
Cc1c(N=C2SCC(=O)N2/N=C\c2ccc(Br)cc2)c(=O)n(-c2ccccc2)n1C,-21.7,.,-0.2%,8.91µM*,13.8%,-17.1
CCC1=NN(C(=O)c2ccc([N+](=O)[O-])cc2)C(O)(c2ccccc2)C1 (stereo not given),?,.,10.7%,0.794µM*,?,-17.5
COCCC(=O)N1CCCC(CCC(=O)NCc2ccc(F)c(F)c2)C1 (stereo not given),-20.7,.,12.4%,2.9%,-0.7%,-10.3
O=C(O)c1cccc(S(=O)(=O)Nc2ccc3oc(=O)sc3c2)c1,-87.5*,-2.4%,4.3%,-10.8%,3.6%,-1.6
Cc1ccc(C)c(CSC2=NCCN2C(=O)Cc2ccc([N+](=O)[O-])cc2)c1,-61.2*,-1.7%,3.3%,?,-3.6%,-7.8
COc1ccc(-c2noc(-c3ccc(NC(C)c4ccccc4)c([N+](=O)[O-])c3)n2)cc1OC (stereo not given),.,-0.9%,.,3.5%,-0.6%,2.4
